KB-V1 cytotox = kills drug-selected multidrug resistant KB-V1 cells; Potency, µM (series often up to 46.1 µM), hits mostly cytotoxic; KB-V1 MDR cells viability, CellTiter-Glo, 72 h; AID 1347076; 3.4% of 400,000 active; also: % is scaled to controls: 0 for no effect and ±100 for the full control effect; nearly all actives have a fitted effect of over 60% in size
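KB-V1 MDR subline cells in DMEM (phenol-red free, 10% FBS) exposed to compounds in qHTS concentration series for 72 h at 37 degrees C. Viability read by CellTiter-Glo luminescence; concentration-effect curves fitted after normalization and correction.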
HT1080-NT tox = kills 2HG-producing HT-1080-NT fibrosarcoma cells; HT-1080-NT fibrosarcoma viability, CellTiter-Glo ATP luminescence, 48 h; Potency, µM (series often up to 46.1 µM), for the others: at the highest dose activity, negative = less viability, most hits filed as cytotoxic; 1.6% of 360,000 active; AID 686970;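 also: NT is the 2HG producing partner of a matched IDH1 knockdown line; 0% = DMSO-treated cells and -100% = media-only wells without cells; nearly all actives have a fitted effect of over 55% in size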
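Fibrosarcoma NT cells, 750 per well in 5% FBS RPMI, were exposed to compound for 48 hours. Viability: CellTiter-Glo luminescence.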
HT1080 IDH1KD tx = toxicity to HT-1080 IDH1 knockdown cells (counter line); HT-1080 IDH1 knockdown viability, ATP luminescence, 48 h; Potency, µM (doses to about 46.1 µM), without a hit: at the highest dose activity, negative = toxicity, most hits filed as cytotoxic; 2% of 360,000 active; AID 686971;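 also: 0% = DMSO wells and -100% = cell-free medium wells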
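Viability of IDH1-knockdown HT-1080 fibrosarcoma cells was assessed by CellTiter-Glo after 48 h at 37 °C with titrated compound; concentration-effect curves were classified by fit quality and response size.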
KB-3-1 tox = kills parental KB-3-1 adenocarcinoma cells. 1.4% of 400,000 active. KB-3-1 viability, CellTiter-Glo ATP luminescence, 72 h. Potency, µM (series often up to 46.1 µM), hits mostly cytotoxic. AID 1347075; also: % is scaled to controls: 0 for no effect and ±100 for the full control effect; nearly all actives have a fitted effect of over 60% in size
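Here the drug-naive KB-3-1 line serves as comparator for MDR sub-line selectivity; cells received compound titrations, 72 h at 37 °C, then CellTiter-Glo readout.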
TGFb SMAD3 inh = blocks TGF-b signaling | HepG2 CAGA-GFP TGF-b/SMAD3 reporter, GFP fluorescence, 18 h; TGF-beta stimulated, 500 pg/mL final | Potency, µM (highest dose often 46.1 µM), for the others: at the highest dose activity, negative = inhibition, hits mostly inhibitors | 1.2% of 410,000 active; also: % is scaled to controls: 0 for no effect and ±100 for the full control effect; nearly all actives have a fitted effect of over 65% in size
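Using HEPG2 CAGA-GFP reporter cells at 1000 cells/well, we pinned test compounds, stimulated with recombinant TGF-beta (500 pg/mL final) and measured total well GFP after 18 h.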
HepG2 tox = counter-screen for TGF-b inhibitors: cytotoxicity in HepG2 cells; HepG2 CAGA-GFP viability, ATP luminescence, 18 h; Potency, µM (doses to about 46.1 µM), for inactives: at the highest dose activity change, negative = cytotoxicity, actives largely listed as cytotoxic; 0.76% of 410,000 active; AID 588856
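HepG2 CAGA-GFP cells (1000/well, DMEM with 1% FBS) received compound, then TGF-beta at 500 pg/mL final, and were incubated 18 hours at 37 degrees C. Viability was read by CellTiter-Glo luminescence. Media-only wells were set as complete cell-killing and DMSO as no toxicity.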
* hit, by the source's call; ! = repeats disagree. Compounds with a hit are over-represented: about 6.6% of the library has one in this group of screens. Calls follow the shape of the dose curve; as a rule, active = well fitted curve in the direction sought with a large enough effect; inconclusive = small, poorly fitted or top-dose-only effect, or another doubt; inactive = no such curve, though single readings can be large; an effect the other way counts as inactive or inconclusive. Potency is read from the fitted curve at half-maximal effect.

Screening Cc1cc(C)c2sc(N3CCN(C(=O)c4ccc(N(C)C)cc4)CC3)nc2c1 returned KB-V1 cytotox inactive, KB-3-1 tox inactive, TGFb SMAD3 inh -3.4% and HepG2 tox -12.5%.
Screening Cc1cc(C)cc(NC(=O)c2cc(S(=O)(=O)N3CCCC3)ccc2F)c1 returned KB-V1 cytotox inactive, KB-3-1 tox inactive, TGFb SMAD3 inh 0.0% and HepG2 tox -9.1%.
CC(C)(C)OC(=O)N1CCC(c2c(C(=O)N3CCN(c4ccc(Cl)cc4)CC3)cnn2-c2ccc(F)cc2F)CC1 was read as KB-V1 cytotox inconclusive, KB-3-1 tox inactive, TGFb SMAD3 inh inconclusive and HepG2 tox -9.3%.
Screening CCOC(=O)c1ccc(OC(=O)c2cn(-c3ccc(C)cc3)c(=O)c3ccccc23)cc1 returned KB-V1 cytotox inactive, KB-3-1 tox inactive, TGFb SMAD3 inh 21.7% and HepG2 tox -16.4%.
For CN(C)CCNc1ccc(CO)c2sc3ccc(O)cc3c(=O)c12 the results were KB-V1 cytotox inconclusive, HT1080-NT tox inconclusive, HT1080 IDH1KD tx 16.4µM*, KB-3-1 tox inconclusive, TGFb SMAD3 inh 14.1µM* and HepG2 tox -23.5%.
`CN(C)c1ccc(/C=C2\c3ccccc3-c3ccc(N(C)C)cc32)cc1` gave KB-V1 cytotox inactive, KB-3-1 tox inactive, TGFb SMAD3 inh 6.3% and HepG2 tox 3.7%.
Screening COC(=O)c1c(NC(C)=O)c2c3c(sc2n1Cc1cc(C)ccc1C)CCCC3 returned KB-V1 cytotox inactive, KB-3-1 tox inactive, TGFb SMAD3 inh 0.6% and HepG2 tox -19.2%.
`O=[N+]([O-])c1ccc(-c2nnc(-c3ccccc3)c(NCCCO)n2)cc1` gave KB-V1 cytotox inconclusive, HT1080-NT tox 0.8%, HT1080 IDH1KD tx -7.3%, KB-3-1 tox inactive, TGFb SMAD3 inh -6.8% and HepG2 tox -18.8%.
Screening CN(CC(=O)O)c1ccc(/C=C/c2ccnc3ccccc23)cc1 returned KB-V1 cytotox inconclusive, KB-3-1 tox inactive, TGFb SMAD3 inh inconclusive and HepG2 tox -48.9%.
For O=C(COC(=O)c1ccc2c(c1[N+](=O)[O-])C(=O)c1ccccc1C2=O)NC1CC1 the results were KB-V1 cytotox inactive, HT1080-NT tox inconclusive, HT1080 IDH1KD tx inconclusive, KB-3-1 tox inconclusive, TGFb SMAD3 inh 17.8µM* and HepG2 tox -43.1%.
`CC(C)OCCCNC(=O)c1nn(C)c2c1CSc1ccccc1-2` gave TGFb SMAD3 inh -20.2% and HepG2 tox -9.4%.
`N=c1n(CCO)c2ccccc2n1CCOc1ccc(F)cc1` gave KB-V1 cytotox inactive, KB-3-1 tox inactive, TGFb SMAD3 inh 20.5% and HepG2 tox 4.6%.
For CCOC(=O)Cc1[nH]nc2c1C(c1cccc(OC)c1OC)C(C#N)=C(N)O2 (centres undefined) the results were KB-V1 cytotox inactive, HT1080-NT tox 1.4%, HT1080 IDH1KD tx 3.9%, KB-3-1 tox inactive, TGFb SMAD3 inh -2.0% and HepG2 tox 2.7%.
For COc1cc2c(=O)[nH]c3cc([N+](=O)[O-])ccc3c2cc1[N+](=O)[O-] the results were KB-V1 cytotox inactive, HT1080-NT tox 2.6%, HT1080 IDH1KD tx 1.9%, KB-3-1 tox inactive, TGFb SMAD3 inh 2.7% and HepG2 tox -1.9%.
CCN(CC)C(=O)c1cnn(-c2ccccc2)c1NC(=O)c1ccccc1F was read as KB-V1 cytotox 4.61µM*, HT1080-NT tox 14.5%, HT1080 IDH1KD tx 5.7%, KB-3-1 tox inactive, TGFb SMAD3 inh 1.5% and HepG2 tox -0.7%.
O=C1CNCc2[nH]c3ccccc3c2N1c1ccccc1 was read as KB-V1 cytotox 23.1µM*, HT1080-NT tox -9.3%, HT1080 IDH1KD tx -7.0%, KB-3-1 tox inactive, TGFb SMAD3 inh 4.4% and HepG2 tox -11.2%.
CCC(C)NC(=O)CCc1c(C)nc2cc(-c3ccc(OC)cc3OC)nn2c1C (centres undefined) was read as KB-V1 cytotox inactive, KB-3-1 tox inactive, TGFb SMAD3 inh 23.0% and HepG2 tox 6.1%.
O=C(Nc1cc(Sc2ccccn2)cc([N+](=O)[O-])c1)c1cccc(Cl)c1 was read as KB-V1 cytotox inconclusive, HT1080-NT tox inconclusive, HT1080 IDH1KD tx inconclusive, KB-3-1 tox inconclusive, TGFb SMAD3 inh 11.2µM* and HepG2 tox -69.3%.
`O=C(O)c1cccc2c1C(=O)c1ccccc1-2` gave KB-V1 cytotox inactive, HT1080-NT tox 10.0%, HT1080 IDH1KD tx inconclusive, KB-3-1 tox inactive, TGFb SMAD3 inh 3.8% and HepG2 tox 1.4%.
`COc1ccc(C(=O)/C=C/c2ccc(O)cc2)c(O)c1CC=C(C)C` gave KB-V1 cytotox inactive, HT1080-NT tox inconclusive, HT1080 IDH1KD tx 23.1µM*, KB-3-1 tox inactive, TGFb SMAD3 inh inconclusive and HepG2 tox -82.1%.
`COc1ccc(C(=O)CSc2nnc(-c3cc4ccccc4cc3O)n2Cc2ccco2)cc1` gave KB-V1 cytotox 7.31µM*!, HT1080-NT tox inconclusive, HT1080 IDH1KD tx inconclusive, KB-3-1 tox inconclusive, TGFb SMAD3 inh inconclusive and HepG2 tox -54.1%.
Screening O=C(O)c1ccc(-n2c(/C=C/c3ccccc3)nc3ccccc3c2=O)cc1 returned KB-V1 cytotox inactive, HT1080-NT tox -1.3%, HT1080 IDH1KD tx 3.2%, KB-3-1 tox inactive, TGFb SMAD3 inh -3.2% and HepG2 tox 14.3%.
Screening CCN1/C(=C/c2ccc3cc(C)ccc3[n+]2CC)Sc2ccccc21 returned KB-V1 cytotox inactive, HT1080-NT tox 5.8µM*, HT1080 IDH1KD tx 11.6µM*, KB-3-1 tox 1.64µM*, TGFb SMAD3 inh 131.7% and HepG2 tox -84.2%.
CN(C)CCN(Cc1ccco1)C(=O)c1cc2c(s1)-c1ccccc1OC2 was read as TGFb SMAD3 inh inconclusive and HepG2 tox 12.6µM*.
`CC1=C(C(=O)Nc2cc(Cl)ccc2C)C2(CCCCC2)OC1=O` gave HepG2 tox -21.1%.
For OCCNc1nc(SCc2ccccc2)nc2sc3c(c12)CCC3 the results were KB-V1 cytotox 7.31µM*, HT1080-NT tox -14.3%, HT1080 IDH1KD tx -28.4%, KB-3-1 tox inactive, TGFb SMAD3 inh -1.9% and HepG2 tox -9.8%.
`CC1CC(=O)NN=C1c1ccc(NCCO)c([N+](=O)[O-])c1` (centres undefined) gave KB-V1 cytotox 0.13µM*, HT1080-NT tox 9.7%, HT1080 IDH1KD tx -3.2%, KB-3-1 tox inactive, TGFb SMAD3 inh -0.9% and HepG2 tox -0.9%.
